Assay outcomes from PubChem BioAssay.
Only some compounds are listed: those with a hit (about 11% of all), similar ones and a draw of the others.
AMA1-RON2 inh – AMA1-RON2 (P. falciparum) interaction inhibition. AlphaScreen AMA1-biotinylated RON2 peptide binding. Potency, µM (titrated, usually from 58.2 µM), for inactives: top-dose activity change, negative = inhibition, usual class: inhibitors. 0.2% of 360,000 active;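 also: 0% = vehicle wells and -100% = peptide control; nearly all actives have a fitted effect of over 45% in size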
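AMA1 (3D7) with his tag at 25 nM final met compounds first, then biotinylated RON2 peptide at 25 nM; detection used donor plus acceptor beads, 10 µg/mL apiece, read by AlphaScreen after 30 min at room temperature.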
Pf growth 96h – P. falciparum growth inhibition at 96 hours. AID 504834. 6.9% of 320,000 active. Potency, µM (series often up to 28.7 µM), without a hit: at the highest dose activity change, negative = inhibition, hits mostly inhibitors. P. falciparum luciferase reporter growth, 96 h
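96 h incubation, 37 C, 5% CO2, of luciferase-reporter P. falciparum-infected RBCs (2% hematocrit, 0.05% parasitemia final) with test compounds; endpoint luminescence.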
HCV inh – inhibitors of hepatitis C virus infection. Potency, µM (highest dose often 41.8 µM), without a hit: top-dose activity change, negative = inhibition, actives largely listed as inhibitors. Huh7.5.1 HCVcc-Cre infection, luciferase reporter, 44 h. 3.4% of 340,000 active
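After 44 h co-culture of compound, cells and HCVcc-Cre (~0.5 moi), substrate is added for 15 min at room temperature and luciferase measured over 15 sec. Cells were seeded at 1,000/well and pre-cultured 4 h.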
Pf growth 48h – P. falciparum growth inhibition at 48 hours (one generation). 5.9% of 310,000 active. Potency, µM (top dose mostly 28.7 µM), for the others: top-dose activity change, negative = inhibition, actives largely listed as inhibitors. P. falciparum luciferase growth in erythrocytes, 48 h. AID 504832
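Here the parasites carry a stable luciferase gene and grow inside erythrocytes in Albumax-based RPMI medium with compound for one erythrocytic cycle. Activity is scored as loss of luminescent signal.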
The depositor's hits bear a star; ? = inconclusive; / = no result given; [ ] = remark or other dose. Calls follow the shape of the dose curve; as a rule, active = well fitted curve in the direction sought with a large enough effect; inconclusive = small, poorly fitted or top-dose-only effect, or another doubt; inactive = no such curve, though single readings can be large; an effect the other way counts as inactive or inconclusive. Unless noted, % is scaled to controls: 0 for no effect and ±100 for the full control effect; potency is read from the fitted curve at half-maximal effect.

SMILES	AMA1-RON2 inh	Pf growth 96h	HCV inh	Pf growth 48h
COc1ccc(-c2sc3cc4c(cc3c2C#CC2(N)CCCCC2)OCO4)cc1	-25%	?	22µM*	13µM*
COc1ccc(C(CNC(=O)CCNS(=O)(=O)c2ccc(Br)cc2)N2CCCC2)cc1 (stereo not given)	19%	2.1µM*	?	4.1µM*
COCCN(C(=O)COC(=O)/C=C/c1ccc2c(c1)OCO2)c1c(N)n(Cc2ccccc2)c(=O)[nH]c1=O	8%	?	-24%	-4%
CCN(CC)S(=O)(=O)c1ccc(C)c(NC(=O)COC(=O)CCC(=O)c2cccs2)c1	7%[11.6 µM]	-10%	-20%	1%
COC(=O)C1=C(c2ccc(F)cc2OCc2ccccc2)C[C@@H]2CC[C@H]1N2C(=O)NCc1ccc(F)cc1	4%	?	?	10µM*
CC1(C(=O)NS(=O)(=O)c2ccccc2)CCN1C(=O)CCc1ccc(Cl)cc1Cl (stereo not given)	2%	/	/	/
COC(=O)C1=C(c2ccc(OCc3ccccc3)cc2)C[C@@H]2CC[C@H]1N2C(=O)NCc1ccc([N+](=O)[O-])cc1	-16%	/	6%	/
COc1cccc(/C=N/NC(=O)CSCC(=O)Nc2ccccc2)c1O	48%	?	25µM*	?
CCCn1c(SCC(=O)NCC)nc2sc3c(c2c1=O)CCC3	3%	-24%	-6%	-8%
Cc1ccc(C)c(C(=O)CN2C3=NCCCN3c3ccccc32)c1	-5%	9.3µM*	?	7.4µM*
Oc1ccc(Nc2nc(-c3ccccc3F)nc3ccccc23)cc1	2%	-5%	?	-20%
CCOc1ccc(C2CC(c3cccc(Cl)c3)n3nc(N)nc3N2)cc1 (stereo not given)	0%	3.7µM*	4%	4%
COC(=O)C1=C(c2ccc(-c3ccccc3)c(F)c2)C[C@@H]2CC[C@H]1N2C(=O)N1CCC(O)CC1	-5%	?	?	?
CCN(CC)C(=O)C1=C(C)NC(=S)NC1c1cn(-c2ccccc2)nc1-c1ccc(Cl)cc1 (stereo not given)	31%	?	-4%	4.1µM*
COc1cccc(OCCN2CCN(c3ncnc4c3cnn4-c3ccccc3)CC2)c1	-8%	9.3µM*	7.1µM*	12µM*
CSc1nc(SCC(N)=O)c2c3c(sc2n1)CN(C)CC3	-15%	0.59µM*	-8%	3.3µM*
COc1ccc(C(CNC(=O)C(C)Oc2ccc(Br)cc2)N2CCCCC2)cc1 (stereo not given)	-8%	?	?	13µM*
COc1ccc(CN(C)C(c2ccccc2)c2nnnn2-c2ccccc2C)c(OC)c1C (stereo not given)	-7%	-13%	-28%	?
Cc1ccc(NC(=S)Nc2cc(-c3ccccc3)[nH]n2)cc1Cl	37%	28%	27%	?
CCOC(=O)C1CCN(C(=O)c2ccc3c(=O)n4nc(Nc5cc(C)ccc5C)sc4nc3c2)CC1	-1%	2.9µM*	7%	?
COc1ccc(Nc2nc(-c3ccccc3F)nc3ccccc23)cc1OC	-8%	?	25µM*	?
Cn1c(=O)oc2cc(S(=O)(=O)NCCC(=O)N3CC=C(c4ccccc4)CC3)ccc21	22%	-8%	-7%	?
CCOC(=O)c1ccc(NC(=O)N2CCN(CCc3ccccc3)CC2)cc1	6%	/	?	?
CCCCNc1nc2c(c(=O)n(C)c(=O)n2C)n1CCC	-1%	23%	?	20%
Cc1cc(C)cc(N(CCC#N)C(=O)COC(=O)c2ccccc2SCC(=O)N2CCCC2)c1	5%	12µM*	0%	?
SMILES	AMA1-RON2 inh	Pf growth 96h	HCV inh	Pf growth 48h
Cc1cc(N2CCN(C)CC2)nc2ccc(NC(=S)NCc3cccs3)cc12	-12%	-3%	10µM*	?
CN1CCN(CC(=O)N2c3ccccc3C(C)(c3ccc(Cl)cc3)CC2(C)C)CC1 (stereo not given)	-2%	?	-29%	/
CCCS(=O)(=O)N1CCC(C(=O)NC2CCCC(C)C2C)CC1 (stereo not given)	9%	9.3µM*	12%	17%
CCN1CCN(c2cc(C)c3cc(NC(=S)NCc4cccs4)ccc3n2)CC1	-2%	?	?	?
Cc1ccc(S(=O)(=O)N(C)C[C@@H]2OCc3cnnn3CCCC(=O)N([C@H](C)CO)C[C@@H]2C)cc1	-2%	/	/	/
CN(C(=O)CN1C(=O)NC(c2ccccc2)(c2ccccc2)C1=O)C1CCS(=O)(=O)C1 (stereo not given)	9%	13%	1%	-11%
O=C(NCc1ccco1)c1ccc(CNc2c(N3CCCCC3)c(=O)c2=O)cc1	-4%	10µM*	4%	6%
Cn1c(=O)c2c(-c3ccccc3)n(-c3cc(Cl)c([N+](=O)[O-])cc3O)cc2n(C)c1=O	-9%	/	/	/
CC(C)CC(CO)N1CCN(C(=O)c2ccc(C(C)(C)C)cc2)CCC1=O (stereo not given)	-3%	-17%	4%	?
CCOC(=O)c1cncc(NC(=O)c2ccccc2)c1	-2%	41%	?	36%
CCCCOc1ccc(CC(=O)NO)cc1	28%	0.23µM*	?	0.41µM*
COc1ccc(C)cc1NC(=O)C(c1ccccc1)N1CCN(CC(=O)N2CCOCC2)CC1 (stereo not given)	-3%	?	-17%	9.3µM*
COP(=O)(OC)C(Nc1ccc(C)cc1)c1ccc(Br)cc1 (stereo not given)	7%	/	-4%	/
COc1ccc(C2(CNC(=O)c3ccccc3[N+](=O)[O-])CCOCC2)cc1	-21%	45%	15%	17%
CCC1=C(c2ccc(OC)cc2)CCC(C(=O)O)C1C (stereo not given)	23%	/	-2%	/
O=C(Cn1ncc2c3ccccc3n(Cc3ccc(Cl)cc3)c2c1=O)NCCCN1CCCC1=O	0%	13µM*	-24%	-21%
CCc1ccc(N2C(=O)CN(Cc3ccccc3)C2=S)cc1	-15%	25%	-4%	?
COC(=O)CCCC1=CC2=CC(=O)C(C)(OC(=O)c3cccs3)C(=O)C2=CN1CCc1c[nH]c2ccccc12 (stereo not given)	-8%	10µM*	7%	8.3µM*
CCNC(=O)c1ccc(-n2nc(C(F)(F)F)c3c2CCCC3)cc1	6%	7.4µM*	-27%	15µM*
CC(=O)Nc1nc2n(n1)C(c1ccc(F)cc1)C=C(c1ccccc1)N2 (stereo not given)	39%	45%	26%	?
C=CCSc1nnc(Cc2c(C)[nH]c3ccccc23)o1	0%	8.3µM*	?	4%
COc1ccc(-c2onc3ccc(C(=O)/C=C/N(C)C)cc23)cc1	1%	?	-18%	10µM*
